Screening data from PubChem BioAssay.
Only a selection was taken, and hits are over-represented in it overall.
Sa growth inh – blocks Staphylococcus aureus growth | relative growth, % (test concentration not listed) | 170,000 tested, 0.53% active | S. aureus RN4220 growth, OD600, 20 h, 42 °C; active compounds read low | AID 720641;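 active = relative growth at most 50% at the other temperature and 20+ points below 30 °C, or under 10% at both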
S aureus helic – blocks Staphylococcus aureus DNA helicase | purified S. aureus helicase, fluorescence unwinding assay | inhibition, % (test concentration not listed) | 120,000 tested, 0.05% active | AID 485395; in the data active = inhibition above about 25%, passing the limit was not always enough;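 also: 0% = mean of negative control wells and 100% = mean of positive control wells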
An asterisk follows results filed as active; nt = not tested or not shown; ! = a repeat was not active.

SMILES	Sa growth inh	S aureus helic
COc1ccc(C2=Nn3c(nc4sc5c(c4c3=O)CCCC5)SC2)cc1	103.1	nt
Cn1c(O)c(N=NC(=O)c2ccccc2)c2ccccc21	92.6	6.0
CO/N=C(\C(=O)N[C@@H]1C(=O)N2C(C(=O)O)=C(COC(C)=O)CS[C@H]12)c1csc(N)n1	-0.8*	nt
CC(=O)Nc1cc(OC(C)=O)c2nonc2c1OC(C)=O	0.9*	3.0
CCOC(=O)c1noc(C)c1-c1csc(Nc2cc(C(F)(F)F)cc(C(F)(F)F)c2)n1	95.1	13.0
Cc1ccccc1NC(=O)C1C2C3CCC(C3)C12 (stereo not drawn)	102.0	8.0
Sc1nc2c(Cl)c(Cl)c(Cl)cc2o1	-0.8*	22.0
COc1ccc(CCNC(=O)c2cc(C)nc3c2c(C)nn3-c2ccccc2)cc1OC	101.0	nt
CCC(=O)Nc1nn2c(C)nnc2s1	90.8	-7.0
O=C(O)/C=C/C(=O)Nc1ccc(C2CCCCC2)cc1	146.0	nt
O=C(Nc1c[nH]c2ccccc12)N1CCOCC1	3.5*	2.0
CN1C(=O)CC(C(=O)Nc2ccc(C(=O)O)cc2)SC1=Nc1ccc(Cl)cc1 (stereo not drawn)	92.2	nt
CCc1ccc(OCC(=O)c2c(O)c3ccccc3oc2=O)cc1	4.4*	32.0
Cc1ccc(/C=C/C(=O)OCc2nc3ccccc3c(=O)n2CC#N)o1	90.3	9.0
Cc1sc2nc(SCC(=O)NC3CCCCC3)[nH]c(=O)c2c1C	81.4	4.0
Cc1sc2nc(CC#N)[nH]c(=O)c2c1C	91.5	-42.0
CC1(C)CC2=NN(c3ccccc3)P(=O)(N3CCCCC3)C2=C(N2CCOCC2)C1 (stereo not drawn)	96.4	-8.0
COc1ccc(-c2[nH]c3ccccc3c2SCCNC(=O)c2ccc(OC)c(OC)c2)cc1	120.3	16.0
CCOC(=O)N1CCN(CCC(=O)c2ccc(Br)cc2)CC1	-1.7*	7.0
CO/N=C1\CN(c2nc3c(cc2F)c(=O)c(C(=O)O)cn3C2CC2)CC1CN (stereo not drawn)	-1.0*	nt
CCN(c1ccccc1)S(=O)(=O)c1ccc(NC(=O)c2nc(S(C)(=O)=O)ncc2Cl)cc1	-1.4*	nt
CC(C)CN(CC(C)C)S(=O)(=O)c1ccc(C(=O)O)cc1	91.8	2.0
COc1ccc(-c2ccc(CNC3CC3)o2)cc1Cl	79.9	3.0
CCN(C(=O)CSc1nnc(-c2ccccc2)c(-c2ccccc2)n1)C1CCS(=O)(=O)C1 (stereo not drawn)	100.9	-7.0
COc1c(N2CCNC(C)C2)c(F)cc2c(=O)c(C(=O)O)cn(C3CC3)c12 (stereo not drawn)	-0.9*	nt
SMILES	Sa growth inh	S aureus helic
CC(=O)On1cc(F)c(=O)[nH]c1=O	0.7*	2.0
Cc1n(O)c2c(NO)ccc(N=O)c2[n+]1[O-]	113.1	9.0
COc1cc2ccc3c(CCN(C)C)cc(OC)c(OC)c3c2cc1OC	88.7	10.0
CCc1ccc(-c2nn(Cc3ccccc3)cc2C(=O)N2CCN(CCN3CCCC3)CC2)cc1	138.6	-13.0
CCc1oc2ccccc2c1C(=O)c1cc(Br)c(O)c(Br)c1	4.4*!	nt
CN1/C(=C\C(=O)CN2C(=O)NC3(CCc4ccccc43)C2=O)C(C)(C)c2ccccc21 (stereo not drawn)	-0.9*	-19.0
Oc1ccccc1N1CCN(c2nc(CN3CCOCC3)nc3sc4c(c23)CCCC4)CC1	80.6	14.0
Cc1nc2c(C(=O)NCc3ccccc3Cl)cnn2c(C)c1Cc1ccccc1	114.7	nt
CC(=O)OC1CC(C(=O)O)N(S(=O)(=O)c2ccc(C)cc2)C1 (stereo not drawn)	80.4	-9.0
Cc1nnc(SCC(=O)NC2CCCCCC2)[nH]c1=O	0.2*	12.0
C(=Nc1cccnc1)c1ccccc1	102.7	-17.0
CCOC(=O)c1ccc(NC(=O)CSc2nc3ccsc3c(=O)n2Cc2ccc3c(c2)OCO3)cc1	81.4	nt
CCN1CCN(c2ccc(Nc3ccnc4cc5ccccc5cc34)cc2)CC1	98.4	48.0*
CCn1cc(C(=O)O)c(=O)c2cc(F)c(N3CCN(C(=O)c4ccccc4F)CC3)cc21	50.6	14.0
CCn1cc(C(=O)O)c(=O)c2cc(F)c(N3CCN(C)CC3)cc21	-0.9*	-28.0
CC(C)N1C(=O)/C(=C/c2cccc(Br)c2)SC1=S	86.0	10.0
CCSC1=C(C#N)C2(CCCCC2)C(C#N)=C(N)N1	108.0	10.0
CCOC(=O)CCn1cc(F)c(=O)[nH]c1=O	94.8	8.0
COc1cc2c3nc4n(c(=O)c3n(C)c2cc1OC)CCS4	97.8	49.0*
O=S1(=O)C=C(Sc2nnnn2-c2ccccc2)c2ccccc21	-1.7*	4.0
COc1ccc(NC2CCN(C3CC(=O)N(c4ccc(Cl)cc4)C3=O)CC2)cc1 (stereo not drawn)	77.1	9.0
O=C(CCN1CCCCC1)Nc1nc(-c2ccc(Cl)cc2)cs1	99.8	nt
Cc1nnc(SCC(=O)N(CC(C)C)C2CCS(=O)(=O)C2)s1 (stereo not drawn)	91.3	26.0*
Cc1ccccc1Nc1nc(N)nc(Cn2cc(C(F)(F)F)ccc2=O)n1	96.9	-4.0
CO[C@@]1(NC(=O)Cc2cccs2)C(=O)N2C(C(=O)O)=C(COC(N)=O)CS[C@@H]21	-1.0*	nt
Cc1cccc(C(=O)OCC(=O)N(C)C)c1O	103.0	-3.0
Cc1cccc(OC(=O)c2cc(-c3ccc4c(c3)OCCO4)on2)c1C	0.1*	nt
